The record followed here is PubChem BioAssay (EPA / NIEHS).

Results filed as inconclusive are left out. The source made the active and inactive calls. Rule for the calls: active = hit-call score of the fitted dose curve at least 0.9, where 1 is the maximum; inconclusive = response in the unintended direction; inactive = score below 0.9.

The target of the test is Estrogen receptor beta (Homo sapiens) (UniProt Q92731). Description: OT_ER_ERbERb_0480: Odyssey Thera (OT) 8-hour HEK293T Protein-Complementation Assay for Estrogen Receptor-beta/-beta Homodimer (AID 2283357). As for the experimental part: OT_ER_ERbERb_0480 is a cell-based assay that uses HEK293T, a human kidney cell line, with measurements taken at 8 hours after chemical dosing in a 384-well plate.OT_ER_ERbERb_0480 is one of one assay component(s) measured or calculated from the OT_ER_ERbERb_0480 assay. It is designed to make measurements of protein fragment complementation, a form of binding reporter, as detected with fluorescence intensity signals by Protein-fragment Complementation technology.Data from the assay component OT_ER_ERbERb_0480 was analyzed into 1 assay endpoint. This assay endpoint, OT_ER_ERbERb_0480, was analyzed in the positive analysis fitting direction relative to DMSO as the negative control and baseline of activity. Using a type of binding reporter, measures of receptor for gain-of-signal activity can be used to understand the binding at the pathway-level as they relate to the gene ESR2. Furthermore, this assay endpoint can be referred to as a primary readout, because the performed assay has only produced 1 assay endpoint. To generalize the intended target to other relatable targets, this assay endpoint is annotated to the nuclear receptor intended target family, where the subfamily is steroidal.
Chain of Estrogen receptor beta (Homo sapiens) (Q92731 whole entry, looked up, the tested form may be a part): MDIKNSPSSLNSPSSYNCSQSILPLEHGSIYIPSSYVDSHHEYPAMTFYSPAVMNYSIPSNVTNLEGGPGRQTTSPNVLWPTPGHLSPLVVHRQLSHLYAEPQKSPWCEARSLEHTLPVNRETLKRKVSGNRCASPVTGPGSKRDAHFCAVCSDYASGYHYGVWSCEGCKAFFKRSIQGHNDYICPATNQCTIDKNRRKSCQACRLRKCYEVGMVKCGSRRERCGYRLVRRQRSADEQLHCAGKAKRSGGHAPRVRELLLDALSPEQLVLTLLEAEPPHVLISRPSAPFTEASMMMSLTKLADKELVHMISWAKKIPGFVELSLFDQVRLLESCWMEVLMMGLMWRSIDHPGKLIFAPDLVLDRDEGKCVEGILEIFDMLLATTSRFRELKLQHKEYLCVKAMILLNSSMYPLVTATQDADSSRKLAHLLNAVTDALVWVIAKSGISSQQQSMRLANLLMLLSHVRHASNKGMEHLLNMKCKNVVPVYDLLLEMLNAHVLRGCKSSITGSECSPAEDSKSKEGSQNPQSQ
Protein-fragment complementation assay, or PCA, is a method for the identification and quantification of protein-protein interactions. In the PCA, the proteins of interest ("bait" and "prey") are each covalently linked to fragments of a third protein (e.g. DHFR, which acts as a "reporter"). Interaction between the bait and the prey proteins brings the fragments of the reporter protein in close proximity to allow them to form a functional reporter protein whose activity can be measured. The OT ER beta / ER beta assay is a homodimer PCA of the ligand binding domain (LBD; amino acids 310-547) of human ER beta stably expressed in HEK293T cells. […] Cells are fixed in 4 percent formaldehyde and stained with Draq5 (BioStatus) to identify cells prior to signal detection. Fluorescent signal in the basal state of the assay is very low and is primarily punctuate and cytoplasmic. Modulation of this assay is quantified as an increase in mean fluorescence intensity in the nucleus (for agonists) or in the nucleus and cytoplasm (antagonists) relative to vehicle controls, and can be quantified on a high content imaging device or a laser scanning cytometer. The latter instrument is favored for this assay because of the rapid mode of data acquisition, the ability to acquire data from the entire cell population in a well (as opposed to a fraction of the well on the high content devices) and the larger dynamic range typically achieved with this instrument. To assess sensitivity of the ER beta/ER beta LBD assay to ligand, cells were treated with the ER agonist 17- beta-estradiol (E2) in 10-point concentration- response format for 8 hours and monitored response on a laser scanning plate cytometer (Acumen eX3; TTP Lab Tech).
On to `CC(C)[C@@H]1CC[C@@H](C)C[C@H]1O`, for which the compound was called inactive.

With `CCCCc1ccc2ccccc2c1S(=O)(=O)O`, the call was inactive.

With `CCCCCCCCCCCCOC(=O)c1cc(O)c(O)c(O)c1`, the outcome was inactive. On the same count and under the same terms, under `CCCCCCCCCCCCCCC` stands “inactive”; under `NS(=O)(=O)O`, “inactive”; under `Cc1cc(C(=C2C=CC(=Nc3ccc(S(=O)(=O)O)cc3)C=C2)c2ccc(Nc3ccc(S(=O)(=O)O)cc3)cc2)cc(S(=O)(=O)O)c1N`, “inactive”.

In general, AC50 refers to the midpoint of the concentration-response curve, whichever way the signal moves. For the compound `C[C@]12CC[C@@H]3c4ccc(O)cc4CC[C@H]3[C@@H]1C[C@@H](O)[C@@H]2O`, the concentration at half-maximal activity (AC50) is 0.552 µM (active).

`CC(=O)Nc1ccc(O)cc1`: the outcome was inactive. Consider `COc1cc([N+](=O)[O-])ccc1N`, for which the result was inactive. In the case of `CCc1ccccc1O`, the call was inactive. Regarding `O=C1NS(=O)(=O)c2ccccc21`, the compound was classed as inactive.

Consider `NCc1cccc(CN)c1`, for which the outcome was inactive. Same read-out and setting: under `CCCCCCC(C)(C)C(=O)O` stands “inactive”; under `Cc1cc(Cc2cc(C)cc(C(C)(C)C)c2O)c(O)c(C(C)(C)C)c1`, “inactive”; under `CCC(C)c1ccccc1O` (stereo not given), “inactive”. Same read-out and setting: under `O=S(=O)(O)c1ccccc1` stands “inactive”; under `c1cnc2c(c1)ccc1cccnc12`, “inactive”. With `CC(O)COc1ccccc1` (stereo not given), the call was inactive. For the compound `CCCCCCCCCCCC(=O)O`, the compound was called inactive.

Regarding `CCCCCCc1ccc(N)cc1`, the AC50 is 50 µM (active). Consider `Cc1[nH]nc2c1N=C(c1ccccc1Cl)c1cc([N+](=O)[O-])ccc1N2`, for which the outcome was inactive. In the case of `O=C(CCCN1CCC(O)(c2ccc(Cl)cc2)CC1)c1ccc(F)cc1`, the result was inactive. Turning to `Cc1cc(C(C)(C)C)c(O)c(C(C)(C)C)c1`, the result was inactive.

With `CCCCCCCCCC=CCC1CC(=O)OC1=O` (stereo not given), the compound was called inactive. `CCCCc1oc2ccccc2c1C(=O)c1cc(I)c(OCCN(CC)CC)c(I)c1`: the compound was classed as inactive.
